Bioassay records: PubChem BioAssay, National Center for Advancing Translational Sciences (NCATS)
In the library only some 19% were active in any assay of this set; here they are far more common.
HT1080 IDH1KD tx: HT-1080 IDH1 knockdown cell toxicity (counter line); HT-1080 IDH1 knockdown viability, ATP luminescence, 48 h; Potency, µM (titrated, usually from 46.1 µM), inactives show top-dose activity, negative = toxicity, usual class: cytotoxic; 360,000 compounds, 2% hits; AID 686971;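 also: potency is read from the fitted curve at half-maximal effect; 0% = DMSO wells and -100% = cell-free medium wells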
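HT-1080-IDH1KD cells (IDH1 knocked down), 750/well in RPMI with 5% FBS, treated with compound 48 h at 37 degrees C. Viability by CellTiter-Glo luminescence, normalised to DMSO and no-cell wells; concentration-response curves classed.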
ELG1 DNA repair: blocks ELG1-dependent DNA repair in HEK293T cells. HEK293T ELG1-luciferase reporter, luminescence, 16 h; DNA damage induced by 5-fluorouridine. Potency, µM (series often up to 46.1 µM), inactives show at the top dose activity change, negative = inhibition, most hits filed as inhibitors. 330,000 compounds, 2.3% hits; also: potency is read from the fitted curve at half-maximal effect; nearly all actives have a fitted effect of over 55% in size
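DMSO vehicle served as the neutral condition. Each well held 2,000 cells given 5-fluorouridine plus compound; after 16 hr at 37 °C/5% CO2, ONE-Glo was added and luciferase measured 30 min later.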
HT1080NT lethal: kills 2HG-producing HT-1080-NT fibrosarcoma cells; HT-1080-NT fibrosarcoma viability, CellTiter-Glo ATP luminescence, 48 h; Potency, µM (top dose mostly 46.1 µM), for inactives: at the highest dose activity, negative = less viability, actives largely listed as cytotoxic; 360,000 compounds, 1.6% hits;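 also: NT is the 2HG producing partner of a matched IDH1 knockdown line; potency is read from the fitted curve at half-maximal effect; 0% = DMSO-treated cells and -100% = media-only wells without cells; nearly all actives have a fitted effect of over 55% in size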
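HT-1080-NT; 750 cells/well; 5% FBS RPMI; 48 h compound, 37 degrees C; CellTiter-Glo luminescence; curve fitting and curve-class assignment.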
DT40 TDP1 no CPT: qHTS for Inhibitors of human tyrosyl-DNA phosphodiesterase 1 (TDP1): qHTS in cells in absence of CPT | DT40 Tdp1-/- hTDP1 cells, no CPT, ATP luminescence, 48 h | Potency, µM (series often up to 46.2 µM), without a hit: at the top dose activity change, negative = growth inhibition, actives largely listed as inhibitors | 420,000 compounds, 15% hits; also: potency is read from the fitted curve at half-maximal effect; nearly all actives have a fitted effect of over 55% in size
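Chicken DT40 Tdp1-/- cells complemented with human TDP1, screened without camptothecin (DMSO vehicle only), 400 cells/well. Compounds pin-transferred, cells incubated at 37 °C for at least 48 hr. Growth read as ATP-dependent luminescence (CellTiter-Glo, 30 min at RT).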
IL1B secr inh: blocks inflammasome-driven IL-1 beta release; THP-1 LPS/ATP IL-1B secretion, AlphaLISA, 16 h; hits give low values; activity change, % at 57.5 µM; AID 743279; 360,000 compounds, 4.7% hits; in the data active = activity change below about -50%; inconclusive = mostly about -30% to -49%
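Secreted IL-1B measured by AlphaLISA bead assay after 16 h compound exposure of THP-1 cells; compounds (final up to 57.5 uM) added 1 h before LPS (250 ng/mL) and ATP (1.25 mM) stimulation; lower signal means less secretion.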
DT40 TDP1 CPT: growth inhibition of DT40 Tdp1-/-;hTDP1 cells with camptothecin (screen for TDP1 inhibitors) | chicken DT40 Tdp1-/-;hTDP1 cells + 20 nM CPT, ATP luminescence, 48 h | Potency, µM (series often up to 46.2 µM), inactives show at the top dose activity change, negative = growth inhibition, hits mostly inhibitors | 420,000 compounds, 12% hits; also: potency is read from the fitted curve at half-maximal effect; nearly all actives have a fitted effect of over 55% in size
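Chicken DT40 Tdp1-/- cells complemented with human TDP1, 400 cells/well, exposed to compounds plus 20 nM camptothecin for at least 48 h at 37 C; viability read as ATP content by CellTiter-Glo luminescence.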
Starred values were filed as active, the others as inactive. Unless noted, calls follow the shape of the dose curve; as a rule, active = well fitted curve in the direction sought with a large enough effect; inconclusive = small, poorly fitted or top-dose-only effect, or another doubt; inactive = no such curve, though single readings can be large; an effect the other way counts as inactive or inconclusive. Unless noted, % is scaled to controls: 0 for no effect and ±100 for the full control effect.

For CN1/C(=C/C(=O)C2CC2)C(C)(C)c2ccccc21 the results were HT1080 IDH1KD tx -4%, ELG1 DNA repair 10%, HT1080NT lethal 2%, DT40 TDP1 no CPT 23µM*, IL1B secr inh 40 and DT40 TDP1 CPT inconclusive.
COc1ccc(NC(=O)c2cc(-c3cc(F)ccc3OCC3CCCO3)n[nH]2)cc1OC (stereo unspecified) was read as HT1080 IDH1KD tx inconclusive, HT1080NT lethal -27%, DT40 TDP1 no CPT 21µM*, IL1B secr inh -81* and DT40 TDP1 CPT inconclusive.
`CCCCOc1ccc([N+](=O)[O-])cc1C(=O)O` gave HT1080 IDH1KD tx -4%, ELG1 DNA repair -1%, HT1080NT lethal -12%, DT40 TDP1 no CPT -15%, IL1B secr inh 1 and DT40 TDP1 CPT -13%.
C=C(C)CSc1nc2c(c(=O)[nH]c(=O)n2C)n1CCC(C)C was read as HT1080 IDH1KD tx -4%, ELG1 DNA repair inconclusive, HT1080NT lethal 0%, DT40 TDP1 no CPT 16µM*, IL1B secr inh 50 and DT40 TDP1 CPT 15µM*.
For COc1cc(OC)cc(-c2c(-c3cccs3)c3cc(-c4ccc5[nH]ccc5c4)ccc3n2C)c1 the results were HT1080 IDH1KD tx -1%, ELG1 DNA repair 1%, HT1080NT lethal -1%, DT40 TDP1 no CPT inconclusive, IL1B secr inh -9 and DT40 TDP1 CPT inconclusive.
`Cc1cc(-c2ccnc(-n3ncc(C(=O)NCC4COCCO4)c3C)n2)c(C)s1` (stereo unspecified) gave DT40 TDP1 no CPT 4.1µM* and DT40 TDP1 CPT inconclusive.
For CCO[C@@H]1OC(C(=O)N2CCN(C)CC2)=C[C@H](c2ccc(C(F)(F)F)cc2)[C@H]1CCCO the results were HT1080 IDH1KD tx 0%, ELG1 DNA repair 18%, HT1080NT lethal 0%, DT40 TDP1 no CPT -10%, IL1B secr inh 12 and DT40 TDP1 CPT -23%.
COc1cc2c(cc1OC)C(C)N(C(=O)c1c(C)noc1C)CC2 (stereo unspecified) was read as HT1080 IDH1KD tx inconclusive, ELG1 DNA repair -8%, HT1080NT lethal -25%, DT40 TDP1 no CPT 13µM*, IL1B secr inh 4 and DT40 TDP1 CPT inconclusive.
`O=C(O)C1OC(Oc2cc3oc(-c4ccccc4)cc(=O)c3c(O)c2O)C(O)C(O)C1O` (stereo unspecified) gave HT1080 IDH1KD tx 9%, ELG1 DNA repair inconclusive, HT1080NT lethal 3%, DT40 TDP1 no CPT inconclusive, IL1B secr inh 1 and DT40 TDP1 CPT 23µM*.
`COc1cccc(CNC(=O)CNS(=O)(=O)c2ccc(Br)s2)c1` gave HT1080 IDH1KD tx -3%, ELG1 DNA repair 0%, HT1080NT lethal 2%, DT40 TDP1 no CPT -3%, IL1B secr inh -53* and DT40 TDP1 CPT 1%.
COc1ccc(OC)c2sc(N3CCN(C(=O)c4ccc([N+](=O)[O-])s4)CC3)nc12 was read as HT1080 IDH1KD tx -11%, ELG1 DNA repair inconclusive, HT1080NT lethal 0%, DT40 TDP1 no CPT inconclusive, IL1B secr inh 10 and DT40 TDP1 CPT inconclusive.
Screening C=CC(=O)N1C/C(=C/c2ccc(Cl)cc2)C(=O)/C(=C\c2ccc(Cl)cc2)C1 returned HT1080 IDH1KD tx 2.9µM*, HT1080NT lethal 5.8µM*, DT40 TDP1 no CPT 0.41µM*, IL1B secr inh -115* and DT40 TDP1 CPT 0.23µM*.
`COCCN(C(=O)CSc1nnc(-c2cccc(F)c2)n1N)c1c(N)n(CC(C)C)c(=O)[nH]c1=O` gave HT1080 IDH1KD tx -2%, ELG1 DNA repair 10%, HT1080NT lethal -8%, DT40 TDP1 no CPT 14%, IL1B secr inh -4 and DT40 TDP1 CPT -15%.
N#Cc1ccc(CN2CCN(C(=O)C3CC(=O)N(c4ccccc4F)C3)CC2)cc1 (stereo unspecified) was read as HT1080 IDH1KD tx -2%, ELG1 DNA repair inconclusive, HT1080NT lethal 3%, DT40 TDP1 no CPT -8%, IL1B secr inh 9 and DT40 TDP1 CPT -12%.
Screening C[C@@H](C(=O)NCc1ccc(S(C)(=O)=O)cc1)[C@@H]1C[C@@]1(C)[C@@H](NC(=O)OCc1ccccc1)c1ccccc1 returned HT1080 IDH1KD tx 0%, ELG1 DNA repair inconclusive, HT1080NT lethal 9%, DT40 TDP1 no CPT 15µM*, IL1B secr inh -4 and DT40 TDP1 CPT 21µM*.
For Oc1c(CN2CCN(c3ccccc3)CC2)cc(Br)c2cccnc12 the results were HT1080 IDH1KD tx inconclusive, ELG1 DNA repair inconclusive, HT1080NT lethal inconclusive, DT40 TDP1 no CPT 3.3µM*, IL1B secr inh 53 and DT40 TDP1 CPT 5.2µM*.
Screening COc1cccc(C(=O)NCC(=O)OCC(=O)NC2CCCCC2)c1 returned HT1080 IDH1KD tx 0%, ELG1 DNA repair 6%, HT1080NT lethal 0%, DT40 TDP1 no CPT -2%, IL1B secr inh 3 and DT40 TDP1 CPT 5%.
`Cc1ccc(C)c(S(=O)(=O)Nc2cc(SCC(=O)O)c(O)c3ccccc23)c1` gave HT1080 IDH1KD tx 18µM*, ELG1 DNA repair inconclusive, HT1080NT lethal 23µM*, DT40 TDP1 no CPT 6.5µM*, IL1B secr inh -98* and DT40 TDP1 CPT 5.8µM*.
For O=C(C1=COCCO1)N1CCN(C(c2ccccc2)c2ccccc2)CC1 the results were HT1080 IDH1KD tx 3%, ELG1 DNA repair -13%, HT1080NT lethal -10%, DT40 TDP1 no CPT inconclusive, IL1B secr inh -3 and DT40 TDP1 CPT -25%.
For COc1ccccc1Nc1nc(-c2sc(N)nc2C)cs1 the results were HT1080 IDH1KD tx -13%, ELG1 DNA repair inconclusive, HT1080NT lethal -10%, DT40 TDP1 no CPT inconclusive, IL1B secr inh -12 and DT40 TDP1 CPT -15%.
COc1ccc2nc(SCC(=O)Nc3ccccc3OC)[nH]c2c1 was read as HT1080 IDH1KD tx -7%, ELG1 DNA repair -7%, HT1080NT lethal 18%, DT40 TDP1 no CPT inconclusive, IL1B secr inh -24 and DT40 TDP1 CPT -2%.
`O=C(CSCc1nc2cccnc2n1C1CCCCC1)NCc1cccc(Br)c1` gave DT40 TDP1 no CPT 21µM* and DT40 TDP1 CPT 16µM*.
For O=C(CCNS(=O)(=O)c1ccccc1C(F)(F)F)N1CCCCCCC1 the results were HT1080 IDH1KD tx 2%, ELG1 DNA repair -5%, HT1080NT lethal 6%, DT40 TDP1 no CPT 2%, IL1B secr inh -2 and DT40 TDP1 CPT -27%.
For CC(CNC(=O)CCCn1c(=O)c2cccn2c2cccnc21)c1ccccc1 (stereo unspecified) the results were HT1080 IDH1KD tx 0%, HT1080NT lethal 6%, DT40 TDP1 no CPT inconclusive, IL1B secr inh -7 and DT40 TDP1 CPT inconclusive.
`COc1ccc(OC)c(NS(=O)(=O)c2ccc(-c3cc(C)no3)s2)c1` gave DT40 TDP1 no CPT 0.58µM* and DT40 TDP1 CPT 1.3µM*.
Screening O=C1C(Cl)=C(NC(=O)c2ccccc2)C(=O)C(Cl)=C1NC(=O)c1ccccc1 returned HT1080 IDH1KD tx 8.2µM*, ELG1 DNA repair -4%, HT1080NT lethal 10µM*, DT40 TDP1 no CPT 2.6µM*, IL1B secr inh -99* and DT40 TDP1 CPT 1.3µM*.
